ATXN2 expr inh: ATXN2 expression inhibition; HEK-293 ATXN2-luciferase reporter, luminescence, 24 h; Potency, µM (series often up to 57 µM), actives largely listed as inhibitors; 0.72% of 360,000 active; AID 1745845; further: nearly all actives have a fitted effect of over 55% in size
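ATXN2-luciferase reporter cells (luciferase flanked by upstream and downstream ATXN2 gene portions) were treated 24 h at 37 °C with compounds at up to 57 uM. SteadyGlo luminescence gave expression; GF-AFC fluorescence gave viability.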
HepG2 viability: kills HepG2 cells in TGF-b inhibitor counter-screen; 0.76% of 410,000 active; Potency, µM (highest dose often 46.1 µM), usual class: cytotoxic; HepG2 CAGA-GFP viability, ATP luminescence, 18 h
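HepG2 CAGA-GFP cells (1000/well, DMEM with 1% FBS) received compound, then TGF-beta at 500 pg/mL final, and were incubated 18 hours at 37 degrees C. Viability was read by CellTiter-Glo luminescence. Media-only wells were set as complete cell-killing and DMSO as no toxicity.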
S2 tox: viability counter-screen for ATXN expression inhibitors; S2 cells (HEK-293 line with an ATXN2-luciferase reporter) viability, CellTiter-Fluor protease fluorescence, 24 h; Potency, µM (doses to about 56.7 µM), usual class: cytotoxic; 0.49% of 400,000 active; further: nearly all actives have a fitted effect of over 40% in size
TGFb inhibitor: TGF-b pathway inhibition | AID 588855 | 1.2% of 410,000 active | Potency, µM (highest dose often 46.1 µM), hits mostly inhibitors | HepG2 CAGA-GFP TGF-b/SMAD3 reporter, GFP fluorescence, 18 h; TGF-beta stimulated, 500 pg/mL final; further: nearly all actives have a fitted effect of over 65% in size
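TGF-beta reporter screen: HEPG2 CAGA-GFP, 1% FBS, 500 pg/mL TGF-beta final, 18 h; per-cell GFP summed per well; curves fitted and categorized by class.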
D3 ag: activates the human D3 dopamine receptor | P35462 | D3R DiscoveRx beta-arrestin cells, luminescence, 90 min | max activation, % | 0.58% of 410,000 active | AID 652048; in the data active means max activation above about 30%
Target sequence (P35462 whole entry, looked up): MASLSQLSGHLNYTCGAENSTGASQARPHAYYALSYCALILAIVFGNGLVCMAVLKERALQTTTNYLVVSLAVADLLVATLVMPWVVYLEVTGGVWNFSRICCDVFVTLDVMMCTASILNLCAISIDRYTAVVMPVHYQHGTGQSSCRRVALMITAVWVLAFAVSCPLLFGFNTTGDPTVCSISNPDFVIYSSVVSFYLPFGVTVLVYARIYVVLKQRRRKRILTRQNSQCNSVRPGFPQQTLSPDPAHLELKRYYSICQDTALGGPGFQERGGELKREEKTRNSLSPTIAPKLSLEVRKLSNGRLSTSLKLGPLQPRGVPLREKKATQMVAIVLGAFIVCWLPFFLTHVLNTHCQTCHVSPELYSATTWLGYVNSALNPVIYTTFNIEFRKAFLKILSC
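Agonist-mode cell screen: cells plated at 1500/well and incubated overnight at 37 °C, then exposed to library compounds for 90 min at 37 °C. Detection reagent was added for 30–60 min at room temperature, and luminescence was read.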
D3 antag: D3 dopamine receptor (human) antagonism. P35462. D3R cells, DiscoveRx beta-arrestin luminescence, antagonist mode; hits give low values. max response, negative = inhibition, %. 2.5% of 360,000 active. AID 652054; in the data active means max response below about -50%; inconclusive means no clear call, values can overlap the other calls
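Cells expressing the human receptor were seeded at 1500 cells/well, incubated overnight at 37 degrees C in 5% CO2, then exposed to library compounds with dopamine controls for 90 minutes at 37 degrees C before luminescent detection.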
A number is an active result; . = inactive; ? = inconclusive; / = no result shown; ! = a repeat was not active. An excerpt weighted towards active compounds, which were near 4.7% of everything screened. Unless noted, the call rests on the fitted dose curve; in most records, active means well fitted curve in the direction sought with a large enough effect; inconclusive means small, poorly fitted or top-dose-only effect, or another doubt; inactive means no such curve, though single readings can be large; an effect the other way counts as inactive or inconclusive.

SMILES	ATXN2 expr inh	HepG2 viability	S2 tox	TGFb inhibitor	D3 ag	D3 antag
COC(=O)C1=C(C(C)=O)C(c2ccc(C(=O)OC)cc2)n2nnnc2N1 (centres undefined)	.	.	.	.	.	.
COc1ccc(CNCc2cccc(Cl)c2)cc1	.	.	.	.	.	-50.5
CCc1ccc(NC(=O)N(Cc2c[nH]c3ccccc23)C2CCCCCC2)cc1	/	.	/	.	.	/
CCOC(=O)c1c[nH]c(=S)n(-c2ccccc2)c1=O	.	.	.	?	30	.
Cc1cccc(NC(=O)c2ccc([N+](=O)[O-])o2)n1	.	25µM	?	?	.	.
CCCSC1=NC2(CCN(C(=O)NC3CCCCC3)CC2)N=C1c1ccc(C)cc1	.	.	.	.	.	/
CC(=O)N1CCCC(N2CCN(c3cccc(C(F)(F)F)c3)CC2)C1 (centres undefined)	.	.	.	.	.	.
CCCc1cc(NCCCCO)n2c(nc3ccccc32)c1C#N	.	.	.	.	.	.
Cc1ccc(S(=O)(=O)CCC(=O)OCC(=O)c2c[nH]c3ccccc23)cc1	.	.	.	.	33	.
CCCOc1ccc(CNC(=O)c2ccc3c(c2)N(CC)CCS3)cc1	.	.	?	.	.	-65
CCOC(=O)/C(=C/C1=CC(=C/N(C)C)/C(=O)O1)C(C)=O	.	.	.	.	30	.
O=c1[nH]ncc2c3ccccc3n(Cc3ccccc3F)c12	.	.	.	.	.	-60
COc1cc(OC)c(S(=O)(=O)NCc2cccnc2)cc1NC(C)=O	/	.	.	.	.	.
COc1cccc(-c2nc3c(c(SCc4ccccc4)n2)Cc2c(CO)cnc(C)c2O3)c1	/	.	/	.	.	/
CC(=O)c1cccc(NC(=O)CN2C(=O)COc3ccc(Cl)cc32)c1	.	.	.	.	.	-94
CC(C)(C)OC(=O)NC1CC2CCCC(C1)N2Cc1ccccc1 (centres undefined)	.	.	.	.	.	-85
O=C1C=CC(=O)N1c1ccc2c(c1)C(NC(=O)C(F)(F)F)c1ccccc1-2 (centres undefined)	?	.	/	?	.	-62
CCOc1ccc(-c2cn3c(n2)sc2cc(C(=O)NCCCN4CCCCCC4)ccc23)cc1	?	11µM	/	?	.	/
O=C(NCc1nnc2n1CCN(Cc1ccnc3ccccc13)CC2)c1cccc(F)c1	/	/	.	/	/	/
C=CC[N@@+]12CC[C@@]34c5ccccc5N5/C=C6/[C@H]7C[C@H]8[C@@]9(CC[N@@+]8(CC=C)C/C7=C/CO)c7ccccc7N(/C=C(/[C@@H](C[C@@H]31)/C(=C\CO)C2)[C@H]54)[C@@H]69	/	/	.	/	.	/
COc1ccc(Cl)cc1NC(=O)CCN1CCN(Cc2ccccc2)CC1	.	.	.	.	.	?
OC(COc1cccc2ccccc12)CN1CCN(c2cccc(Cl)c2)CC1 (centres undefined)	/	.	?	.	44.8	.
CCCc1cc(NCCOCCO)n2c(nc3ccccc32)c1C#N	/	.	/	.	.	-57
O=C1CN(C(=O)COC(=O)c2ccccc2Br)c2ccccc2N1	.	.	.	.	.	-55
Cc1ccccc1Nc1cc(C(=O)NCCc2ccc(Cl)cc2)c2ccccc2n1	?	.	?	?	.	/
SMILES	ATXN2 expr inh	HepG2 viability	S2 tox	TGFb inhibitor	D3 ag	D3 antag
Cc1ccc(-c2cccc(C(=O)NCc3ccccc3)n2)c2ccccc12	.	.	.	?	.	-59.0
C[C@@H](c1ccccc1)N1C[C@H](COCc2ccccc2)Oc2cc(N3CC[C@H](N(C)C)C3)ccc2S1(=O)=O	?	/	16µM	/	.	.
C[C@]12CCC(=O)C=C1CC[C@@H]1[C@@H]2[C@@H](O)C[C@@]2(C)[C@H]1CC[C@]2(O)C(=O)COC(=O)CCC(=O)O	.	.	.	.	.	-61!
CCC1CN(CCC(=O)NC2CCOC(C)(C)C2)Cc2cc(OC)ccc2O1 (centres undefined)	/	/	.	/	/	/
COc1cc([N+](=O)[O-])cc(/C=N/NC(=O)C(O)(c2ccccc2)c2ccccc2)c1O	.	.	.	.	.	-54.7
Cc1ccc(C)c(C(=O)N2CCC(c3nc4c(nnn4Cc4ccccc4)c(=O)[nH]3)CC2)c1	.	.	.	11µM	.	/
Cc1nn(C)c2c1c(C(F)(F)F)cc(=O)n2CC(=O)N1CCCCC1	.	.	.	.	.	/
O=C(Cn1cncn1)N/N=C/c1cc([N+](=O)[O-])ccc1O	/	.	?	.	.	?
CCCCNC(=S)NCC(c1ccccc1)c1c[nH]c2ccccc12 (centres undefined)	?	.	?	?	.	.
CN1CC(=O)NC1=NC(=O)Nc1cccc(Cl)c1	.	/	/	/	/	/
CN(C)c1cccc(-c2cc(Nc3ccc(C(C)(C)C)cc3)ncn2)c1	.	.	.	.	.	-55
O=C(CCc1c[nH]c2ccccc12)N1CCC(n2c(C3CCCO3)nc3cc(C(F)(F)F)ccc32)CC1 (centres undefined)	/	/	.	/	/	/
Cn1c(SCC2CCCO2)nnc1C1CCN(Cc2ccc(-c3cccc(Cl)c3)o2)CC1 (centres undefined)	/	/	.	/	/	/
CCCCCOc1c(Cl)cc(C(=O)N(Cc2ccc(C)o2)C2CCS(=O)(=O)C2)cc1Cl (centres undefined)	?	.	?	18µM	.	/
CCCCCCCCCC[n+]1cc(Br)cc(Br)c1	/	22µM	/	?	/	/
CCN1CCN(Cc2ccc(NC(=O)c3cc(NC(=O)c4cc5cccc(OC)c5o4)cc(OC)c3)cc2C(F)(F)F)CC1	8.91µM!	17.8µM!	15.8µM	?	.	-58.1
CCOc1ncccc1C(=O)Nc1ccc(S(=O)(=O)NC2=NCCCCC2)cc1	.	.	.	.	.	.
O=S(=O)(c1ccc(Br)cc1)N1CCN(c2nc(-c3cccs3)nc3ccccc23)CC1	/	.	/	.	/	/
O=C1C(Cc2ccccc2)Nc2ncnc(N3CCOCC3)c2N1Cc1ccc(Cl)cc1 (centres undefined)	.	.	?	.	.	-101.7!
CN1CCN(CCCOc2ccc(-c3ccccc3)cc2)CC1	.	.	.	?	.	.
O=C(Nc1cc(C(F)(F)F)ccc1Cl)c1cnn(-c2ccccc2)c1-n1cccc1	/	.	/	?	55.4	/
Cc1ccc(Cl)cc1NC(=O)CC(O)(C(F)(F)F)C(F)(F)F	?	.	?	13µM	.	.
CC(C)(C)c1ccc(OCCSc2nc(-c3cccs3)nc3cc(=O)[nH]n23)cc1	.	.	.	.	37	/
CCOc1ccc(NC(=O)c2nc(SCc3ccccc3F)ncc2Cl)cc1	/	.	/	.	/	/

Screening results from PubChem.
